Source: PubChem BioAssay (Tox21)
Where “and” joins values, the source holds several entries; their conditions need not be identical. Identical values can stand only once. Records with an inconclusive call do not appear. A call without a number means that no potency is given here. A number with no mark means an inactive call. Calls of active or inactive are those of the source. Calls follow the shape of the dose curve; as a rule, active = well fitted curve in the direction sought with a large enough effect in the repeat runs; inconclusive = weak or mixed curves; inactive = no such curve, though single readings can be large; an effect the other way counts as inactive or inconclusive.

Assay: qHTS RealTime-Glo MT Cell Viability Assay in HepG2 cells - 40 hour (AID 1224870); also: nearly all actives have a fitted effect of over 50% in size; also: potency is read from the fitted curve at half-maximal effect
Conditions: RealTime-Glo luminescence; series mostly up to 76.8 µM
In short: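 Real-time viability: cells seeded at 600 per well together with NanoLuc and cell-permeant prosubstrate, compounds added after 5 h incubation. Luminescence tracked at 0, 8, 16, 24, 32 and 40 h of exposure.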

Row | Compound | Potency
1 | CCOC(C(=O)OCCN(C)C)(c1ccccc1)c1ccccc1 | inactive
2 | CC1(C)CC(=O)CC(C)(C)N1[O] | inactive
3 | CCC[N+](CCC)(CCC)CCC | inactive
4 | Nc1cc(Cl)cc(C(=O)O)c1Cl | inactive
5 | C[C@H]1[C@@H]2Cc3ccc(O)cc3[C@@]1(C)CCN2C | inactive
6 | CCCCCCCCCCCCN(C)C | inactive
7 | CC(C)(C)NCC(O)c1ccccc1Cl (centres undefined) | inactive
8 | COc1cc(C[C@@H](C)N)c(OC)cc1Br | inactive
9 | CCCCNC(=O)OCC#CI | 4.87 µM (active) and 2.19 µM (active)
10 | CC(C)CCCCCCCOC(=O)c1ccccc1C(=O)OCCCCCCCC(C)C | inactive
11 | C1CS1 | inactive

Assay: A CellTox Green Cytotoxicity Assay to monitor cytotoxicity in HEK293 cells - 40 hour (AID 1224871); also: nearly all actives have a fitted effect of over 45% in size; also: potency is read from the fitted curve at half-maximal effect
Conditions: CellTox Green fluorescence; series mostly up to 76.8 µM
In short: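 Real-time, in one plate: 600 HEK293 cells/well with dead-cell DNA dye, pinned compound after 5 h, 37 C incubation over 40 h; viable cells give no appreciable fluorescence.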

Row | Compound | Potency | cytotoxicity increase
12 | CCCCCl | inactive | –
13 | CC(C)(C)NCC(O)c1cc(Cl)c(N)c(C(F)(F)F)c1 (centres undefined) | inactive | –
14 | O=C(Cc1ccccc1)OCCc1ccccc1 | inactive | –
15 | N#CC(C#N)=C(C#N)C#N | inactive | –
16 | O=C(O)COc1cc(Cl)c(Cl)cc1Cl | inactive | –
17 | CCCC(C)(COC(N)=O)COC(=O)NC(C)C (centres undefined) | inactive | –
18 | CN1CC[C@]23c4c5ccc(O)c4O[C@H]2[C@@H](O)C=C[C@H]3[C@H]1C5 | inactive | –
19 | CCOP(=S)(S)OCC | inactive | –
20 | C=CCc1ccccc1O | inactive | –
21 | CC(C)(C)OOC(C)(C)CCC(C)(C)OOC(C)(C)C | inactive | –
22 | O=S(=O)(c1ccccc1)c1ccccc1 | inactive | –
23 | Nc1c(Br)cc(Br)c2c1C(=O)c1ccccc1C2=O | – | -1.3% [at 15.8 µM]
24 | COc1cc(CC(C)N)c(OC)cc1Br (centres undefined) | inactive | –
25 | O=C(O)c1ccc(=O)[nH]c1 | inactive | –
26 | CCNC(=O)NC(=O)/C(C#N)=N/OC | inactive | –
27 | C=CCOCC1CO1 (centres undefined) | inactive | –
28 | CCCSP(=S)(OCC)Oc1ccc(SC)cc1 (centres undefined) | inactive | –
29 | CCOP(=S)(OCC)Oc1ccc(S(C)=O)cc1 (centres undefined) | inactive | –
30 | C=C(C)C(=O)OCCCCOC(=O)C(=C)C | inactive | –

Row | Compound | Potency | cytotoxicity increase
31 | C=C(Cl)Cl | inactive | –
32 | Clc1ccc(Cl)c(Cl)c1 | inactive | –
33 | NNCCO | inactive | –
34 | O=C(N[C@H]1CN2CCC1CC2)c1ccc2c(c1)OCCO2 | inactive | –
35 | ClCc1ccccc1Cl | inactive | –
36 | Nc1ccccc1C(=O)OCCc1ccccc1 | 21.9 µM (active) | –
37 | O=C=NC1CCCCC1 | inactive | –
38 | N#CC1(N=NC2(C#N)CCCCC2)CCCCC1 | inactive | –
39 | CCOC(C(=O)OCCN(C)C)(c1ccccc1)c1ccccc1 | inactive | –
40 | CC1(C)CC(=O)CC(C)(C)N1[O] | inactive | –
41 | CCC[N+](CCC)(CCC)CCC | inactive | –
42 | Nc1cc(Cl)cc(C(=O)O)c1Cl | inactive | –
43 | CCCCCCCCCCCCN(C)C | inactive | –
44 | CC(C)(C)NCC(O)c1ccccc1Cl (centres undefined) | inactive | –
45 | COc1cc(C[C@@H](C)N)c(OC)cc1Br | inactive | –
46 | CCCCNC(=O)OCC#CI | 54.7 µM (active) and 54.9 µM (active) | –
47 | CC(C)CCCCCCCOC(=O)c1ccccc1C(=O)OCCCCCCCC(C)C | inactive | –
48 | C1CS1 | inactive | –

Assay: qHTS RealTime-Glo MT Cell Viability Assay in HEK293 cells - 16 hour (AID 1224872); also: top concentration of the series differs between compounds; nearly all actives have a fitted effect of over 50% in size
Conditions: RealTime-Glo luminescence; series mostly up to 76.8 µM
In short: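 Luminescence generated by NanoLuc from substrate produced by living HEK293 cells served as the viability signal. Each value reflects the reading at its stated time point during continuous 40 h compound exposure at 37 C.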

Row | Compound | Potency
49 | CCCCCl | inactive
50 | CC(C)(C)NCC(O)c1cc(Cl)c(N)c(C(F)(F)F)c1 (centres undefined) | inactive
51 | O=C(Cc1ccccc1)OCCc1ccccc1 | inactive
52 | N#CC(C#N)=C(C#N)C#N | inactive
53 | O=C(O)COc1cc(Cl)c(Cl)cc1Cl | inactive
54 | CCCC(C)(COC(N)=O)COC(=O)NC(C)C (centres undefined) | inactive
55 | CN1CC[C@]23c4c5ccc(O)c4O[C@H]2[C@@H](O)C=C[C@H]3[C@H]1C5 | inactive
56 | CCOP(=S)(S)OCC | inactive
57 | CC(C)(C)OOC(C)(C)CCC(C)(C)OOC(C)(C)C | inactive
58 | COc1cc(CC(C)N)c(OC)cc1Br (centres undefined) | inactive
59 | O=C(O)c1ccc(=O)[nH]c1 | inactive
